# From PubChem BioAssay AID1259420 (Broad Institute, 2018)
# Among all 1,000 compounds or so, about 250 (25%) were called active. Roughly 31% stayed inconclusive and do not appear here. Not all results are given here. Measured potencies and affinities stand elsewhere. A number with no mark means an inactive call. How the calls were made is not given here.
# Assay: T. gondii intracellular growth, IFN-gamma absent, dose response, cell-based (AID 1259420);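 further: host cells were HeLa; final incubation lasted 72 hours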
# Conditions: Toxoplasma gondii growth in host cells, no IFN-gamma
compound,measurement,setting,value
COc1ccc(CN2CCC3(CC(n4cnnc4)CO3)C2)cc1 (configuration not stated),max activity,at 19.5 µM unless noted,41.3%
O=C(Cc1cccnc1)N1CC(=O)N2[C@H](CO)[C@H](c3ccc(C#CC4CCCCC4)cc3)[C@@H]2C1,max activity,at 10 µM,-8.18%
same,max activity,at 19.5 µM,7.75%
O=C(CC(F)(F)F)N1C[C@@H]2[C@H](c3ccccc31)[C@H](CO)N2CC1CCOCC1,max activity,at 19.5 µM unless noted,-6.58% [at 5 µM]
CN(C)C(=O)c1ccc(-c2ccc([C@H]3[C@H](CO)N4C(=O)CN(C(=O)CC5CC5)C[C@@H]34)cc2)cc1,max activity,at 19.5 µM unless noted,-9.43% [at 0.3 µM]
O=C(C1CCCCC1)N1[C@H](CO)[C@@H]2c3ccccc3N(S(=O)(=O)c3ccccc3)C[C@@H]21,max activity,at 19.5 µM unless noted,10.6% [at 5 µM]
CN(C)C(=O)c1cccc(-c2ccc(C3[C@H]4CNC[C@@H]3N4Cc3ccccc3C(F)(F)F)cc2)c1 (some centres not stated),max activity,at 19.5 µM unless noted,-11.4%
COc1ccc(C#Cc2ccc3c(c2)[C@H]2[C@H](CCN2C(=O)c2cnccn2)[C@H](CO)N3)cc1,max activity,at 19.5 µM unless noted,21.9%
COCC(=O)N1CC(=O)N2[C@H](CO)[C@@H](c3ccc(-c4ccncc4)cc3)[C@H]2C1,max activity,at 19.5 µM unless noted,9.86% [at 2.6 µM]
CC(C)c1ccc(C(=O)N=C(N)N)cc1S(C)(=O)=O,max activity,at 19.5 µM unless noted,-6.61% [at 10 µM]
O=C1CNC[C@H]2[C@@H](c3ccc(C#Cc4cccnc4)cc3)[C@@H](CO)N12,max activity,at 19.5 µM unless noted,-4.61% [at 1.2 µM]
NCCCCCCNS(=O)(=O)c1ccc2c(Cl)cccc2c1,max activity,at 19.5 µM unless noted,-5.19% [at 10 µM]
NC(=O)CN1CCOCCOCCN(CC(N)=O)CCOCC1,max activity,at 19.5 µM unless noted,5.9% [at 5 µM]
COCCN(CCOC)C(=O)c1cc2c(c3ccccc3n2CC2CC2)n1-c1ncccn1,max activity,at 19.5 µM unless noted,18%
CN(C)S(=O)(=O)N1C[C@@H]2CN(Cc3ccoc3)CCO[C@H]2C1,max activity,at 19.5 µM unless noted,-18.6%
COC[C@H]1CN(C)C[C@]12CCN(C(=O)c1cc3ccccc3s1)C2,max activity,at 19.5 µM unless noted,11.6%
O=S1(=O)c2ccccc2OCC2(CCN(Cc3ccccc3)CC2)CN1CC1CC1,max activity,at 19.5 µM unless noted,19.2%
CCN1[C@@H]2CCN(C(=O)CC3CC3)CC[C@@H]2Oc2ccccc2S1(=O)=O,max activity,at 19.5 µM unless noted,19.2% [at 1.2 µM]
O=C(NCc1cncc2c1CCN(Cc1cccc(F)c1)C2)C1CC1,max activity,at 5 µM,9.94%
same,max activity,at 19.5 µM,14%
CC(=O)N1CCN(C(C)C)C(c2nnc3ccc(C(=O)N4CCCC4)cn23)C1 (configuration not stated),max activity,at 19.5 µM unless noted,-12.1% [at 10 µM]
COc1ccccc1-c1ccc2c(c1)[C@H]1[C@H](CCN1S(=O)(=O)c1ccc(C)cc1)[C@@H](CO)N2,max activity,at 19.5 µM unless noted,21.4%
COc1ccccc1-c1ccc2c(c1)[C@H]1[C@H](CCN1Cc1ccccc1F)[C@@H](CO)N2,max activity,at 19.5 µM unless noted,20.2%
O=S(=O)(c1cccc(F)c1)N1CC[C@@H]2[C@H]1c1cc(Br)ccc1N[C@@H]2CO,max activity,at 19.5 µM unless noted,7.04%
Cc1cccc(S(=O)(=O)N2CC[C@@H]3[C@@H](CO)Nc4ccc(-c5ccccc5F)cc4[C@@H]32)c1,max activity,at 19.5 µM unless noted,-19% [at 0.6 µM]
CCC(=O)N1CC[C@@H]2[C@H]1c1cc(C#Cc3ccccc3F)ccc1N[C@@H]2CO,max activity,at 19.5 µM unless noted,-12.6%
COC[C@]12CCC[C@@H]1CN(S(=O)(=O)c1cccc(OC)c1)C2,max activity,at 19.5 µM unless noted,17.2%
CN(C)CCN1CCC2(CCCN(C(=O)C3CCOC3)C2)C1=O (configuration not stated),max activity,at 19.5 µM unless noted,31.3%
COCC1CN(C(=O)c2ccccc2F)Cc2cnn(CC3CC3)c21 (configuration not stated),max activity,at 19.5 µM unless noted,-15.3% [at 10 µM]
Cc1ccccc1-c1ccc([C@@H]2[C@@H](CO)N3C(=O)CN(C(=O)c4ccncc4)C[C@@H]23)cc1,max activity,at 19.5 µM unless noted,15% [at 0.16 µM]
COc1ccccc1S(=O)(=O)N1CC[C@H]2[C@H](CO)Nc3ccc(-c4ccc(C#N)cc4)cc3[C@H]21,max activity,at 19.5 µM unless noted,19% [at 21 µM]
c1cc(-c2nccn2CCn2ccnc2)ccn1,max activity,at 19.5 µM unless noted,7.6% [at 0.16 µM]
O=C(NCc1ccccc1)c1cc(-c2cnc(N3CCCC3)nc2)cn1CC1CC1,max activity,at 19.5 µM unless noted,-17.4% [at 10 µM]
O=C(Nc1ccccc1)c1ncn2c1CN(CC1CC1)S(=O)(=O)c1ccccc1-2,max activity,at 19.5 µM unless noted,-5.31% [at 1.2 µM]
COc1ccccc1C#Cc1ccc([C@H]2[C@@H](CO)N3CCCCN(C(=O)C4CCC4)C[C@H]23)cc1,max activity,at 19.5 µM unless noted,11% [at 0.16 µM]
CN(C)CCOCC12CCCOC1CCN(C(=O)c1cccn1C)C2 (configuration not stated),max activity,at 19.5 µM unless noted,-18.9% [at 5 µM]
CC(C)COC1CC2(CCN(C(=O)c3cccn3C)CC2)C1,max activity,at 19.5 µM unless noted,9.82% [at 0.3 µM]
CC(C)C#Cc1ccc([C@@H]2[C@@H](CO)N3C(=O)CN(C(=O)NC4CCCC4)C[C@H]23)cc1,max activity,at 19.5 µM unless noted,-5.34%
COCC(=O)N1CC(=O)N2[C@H](CO)[C@H](c3ccc(C#CC4CC4)cc3)[C@@H]2C1,max activity,at 19.5 µM unless noted,-9.08% [at 5 µM]
COc1ccc(-c2ccc([C@@H]3[C@@H](CO)N4C(=O)CN(C(=O)C5CC5)C[C@@H]34)cc2)cc1,max activity,at 19.5 µM unless noted,19.5% [at 21 µM]
CN1CCCN(CC2(O)CCNC2)CC1 (configuration not stated),max activity,at 19.5 µM unless noted,11.3% [at 0.08 µM]
CN1c2ccc(C3=CCCCC3)cc2[C@@H]2[C@@H](CCN2C(=O)C2CCOCC2)[C@H]1CO,max activity,at 19.5 µM unless noted,-17.2% [at 5 µM]
Cc1cccc(-c2ccc([C@@H]3[C@@H](CO)N4C(=O)CN(C(=O)c5ccc6c(c5)OCO6)C[C@H]34)cc2)c1,max activity,at 19.5 µM unless noted,-5.13% [at 0.3 µM]
Cc1cccc(-c2ccc([C@H]3[C@H]4CN(C(=O)c5ccc6c(c5)OCO6)CC(=O)N4[C@H]3CO)cc2)c1,max activity,at 19.5 µM unless noted,11.6%
COc1ccc(-c2ccc3c(c2)[C@H]2[C@H](CCN2C(=O)Nc2ccccc2OC)[C@H](CO)N3C)cc1,max activity,at 19.5 µM unless noted,-12.3% [at 0.6 µM]
N#Cc1ccc(-c2ccc3c(c2)[C@@H]2[C@@H](CCN2C(=O)C2CCCCC2)[C@@H](CO)N3)cc1,max activity,at 19.5 µM unless noted,24.3%
N#Cc1ccc(-c2ccc3c(c2)[C@H]2[C@H](CCN2C(=O)C2CCCCC2)[C@@H](CO)N3)cc1,max activity,at 19.5 µM unless noted,-26.1% [at 5 µM]
